Vif-A3G inh = inhibitors of Vif-APOBEC3G interaction. Q9HC16. HeLa A3G-eYFP + Vif (tagged APOBEC3G with the HIV-1 protein that degrades it), YFP fluorescence, overnight. 410,000 tested, 0.076% active. Potency, µM (highest dose often 46.1 µM), for inactives: at the highest dose activity, negative = active, most hits filed as inhibitors; further: on the % scale 0 is the no-effect control and ±100 the full control effect; nearly all actives have a fitted effect of over 60% in size
Target sequence (Q9HC16 whole entry, looked up): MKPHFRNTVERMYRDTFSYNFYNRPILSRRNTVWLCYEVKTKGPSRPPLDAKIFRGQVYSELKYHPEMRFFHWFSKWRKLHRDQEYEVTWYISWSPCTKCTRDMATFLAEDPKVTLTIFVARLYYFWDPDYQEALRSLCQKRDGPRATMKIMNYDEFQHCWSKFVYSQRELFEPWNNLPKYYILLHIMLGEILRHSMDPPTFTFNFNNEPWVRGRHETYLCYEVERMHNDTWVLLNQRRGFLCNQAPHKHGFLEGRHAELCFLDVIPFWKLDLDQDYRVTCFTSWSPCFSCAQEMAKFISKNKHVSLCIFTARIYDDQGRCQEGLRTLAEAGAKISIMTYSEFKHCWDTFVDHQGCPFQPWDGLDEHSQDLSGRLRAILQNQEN
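HeLa cells stably expressing Vif and C-terminally eYFP-tagged A3G, seeded overnight at 37 deg C, then exposed to compound by pintool overnight at 37 deg C. Rise in yellow fluorescence (Ex 488/Em 500-530, Acumen) marks blocked Vif-driven A3G degradation.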
FUS suppressor = suppressors of FUS proteinopathy in yeast. Potency, µM (highest dose often 76.6 µM), usual class: activators. 390,000 tested, 0.24% active. S. cerevisiae FUS-expressing, growth rescue, OD600, 24 h;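 further: plate controls were DMSO vehicle for no effect and reference control for full effect; nearly all actives have a fitted effect of over 55% in size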
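Read-out: OD at 600 nm after 24hr at 30C, reporting rescue of FUS-induced yeast toxicity. Cells at OD 0.005 in galactose (2%) minimal medium; compounds tested in a dilution series; CP55940 titration from 92uM final as control.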
Abeta rescue = restores growth of yeast expressing A-beta42 peptide; 410,000 tested, 0.063% active; yeast expressing A-beta42, growth rescue, OD600, 48 h; response scale: 0% DMSO, 100% iron-clioquinol control; AID 1347071; Potency, µM (top dose mostly 46.1 µM), usual class: activators; further: nearly all actives have a fitted effect of over 55% in size
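Yeast growth medium received pinned compounds, then yeast cells expressing toxic A-beta were added; plates incubated at 30 C for 48 hr. Growth read as absorbance at 600 nm, normalized to DMSO and equimolar FeCl3 plus clioquinol controls.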
PINK1 modulator = changes PINK1 expression. 410,000 tested, 0.2% active. PINK1 immunofluorescence, high-content cytometry, 24 h. AID 624263. Potency, µM (highest dose often 76.6 µM), without a hit: at the top dose activation (PINK1 increase), hits mostly activators; active means well fitted activation curve with a large enough effect; inconclusive means small, poorly fitted or top-dose-only effect; cell line not stated here; further: % of control where 0% means no effect; nearly all actives have a fitted effect of over 65% in size
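PINK1 protein level read as immunofluorescence by microplate cytometer in a fixed, stained stable cell line after 24 h exposure to five compound concentrations, with CCCP as control.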
Glioma ERSR ind = induces the endoplasmic reticulum stress response in human glioma cells. U87-MG GRP78 promoter luciferase reporter, 16 h. 420,000 tested, 0.02% active. Potency, µM, for inactives: at the highest dose activation, hits mostly activators; further: series mostly up to about 76 µM; % of control where 0% means no effect; nearly all actives have a fitted effect of over 35% in size
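ERSR induction read as luciferase luminescence (Bright-Glo, 10 min at room temperature) in stably transfected human U87-MG glioma cells exposed to compounds for 16 h, using GRP78 as sensor.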
Vif-APOBEC3F blk = inhibitors of Vif-A3F interaction | Potency, µM (doses to about 46.1 µM), for inactives: top-dose activity, negative = active | HeLa A3F-eYFP + Vif (tagged APOBEC3F with the HIV-1 protein that degrades it), YFP fluorescence increase | AID 602313 | 390,000 tested, 0.2% active; further: % of control where 0% means no effect; nearly all actives have a fitted effect of over 65% in size
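HeLa cells stably expressing A3F-eYFP plus Vif, plated and incubated overnight at 37 deg C, then exposed to compounds overnight at 37 deg C. Blocked degradation read as raised yellow fluorescence (Ex 488/Em 500-530).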
An asterisk follows results filed as active; i = inactive; u = inconclusive; x = not tested or not shown; [ ] = another dose, or the depositor's remark. In the library only some 0.69% were active in any assay of this set; here they are far more common. Unless noted, the call rests on the fitted dose curve; in most records, active means well fitted curve in the direction sought with a large enough effect; inconclusive means small, poorly fitted or top-dose-only effect, or another doubt; inactive means no such curve, though single readings can be large; an effect the other way counts as inactive or inconclusive. Potency means the concentration at half of the fitted maximal effect.

SMILES | Vif-A3G inh | FUS suppressor | Abeta rescue | PINK1 modulator | Glioma ERSR ind | Vif-APOBEC3F blk
Nc1c(C(=O)Nc2ccc(F)c(F)c2)sc2nc(-c3ccncc3)ccc12 | 4.4% | i | i | 0.9% | 0.9% | 0.9%
CCn1c(SCC(=O)c2c[nH]c3ccccc23)nnc1-c1cccs1 | 11.2µM* | i | i | 12.7% | -2.3% | 22.4µM*
Cc1ccc(C(=O)N(Cc2cc3cc4c(cc3nc2N2CCOCC2)CCC4)CC2CCCO2)s1 (stereo not given) | x | x | x | -0.7% | 0.0% | x
Fc1ccc2nc3[nH]c4ccccc4c3nc2c1 | 1.41µM* | i | i | 3.0% | 2.1% | u
CN(C)c1ccc(/C=C/C(=O)c2ccc(O)cc2)cc1 | u | x | i | 5.3% | 6.4% | 7.94µM*
COc1ccc(C(=O)/C(C#N)=N/Nc2cccc([N+](=O)[O-])c2)cc1 | -8.3% | i | i | 14.1µM* | u | 0.1%
O=C(N=c1ccn(-c2nc3ccccc3nc2NS(=O)(=O)c2ccccc2)cc1)c1cccs1 | u | i | i | 0.2% | 0.4% | 25.1µM*
Cc1ccnn1CC(=O)N1CCOc2c(cc(-c3csc4ccccc34)cc2OC2CCOC2)C1 (stereo not given) | x | x | x | 3.3% | -3.0% | x
CCOC(=O)/C=C/c1ccc2c(c1)S(=O)(=O)N(C1CCCC1)[C@H]2CC(=O)OCC | 3.5% | x | x | x | -0.8% | x
S=C(NCc1ccco1)Nc1ccc(Cl)cn1 | -1.3% | i | i | 1.4% | 7.4% | 25.1µM*
CC(C)(C)NC(=S)NC(=O)C12CCC3CC(CC(C3)C1)C2 | -6.2% | i | 6.31µM* | 24.0% | -3.0% | 2.0%
CN(Cc1ccon1)C(=O)c1cnn(-c2ncc3c(n2)-c2ccccc2CCC3)c1C1CC1 | x | x | x | 1.4% | 3.0% | x
COc1ccc2c(c1)OC[C@H]1[C@H]2N2C(=O)CN(CCc3c[nH]c4ccccc34)C(=O)[C@@]2(C)[C@H]1c1ccccc1 | -4.0% | 22.4µM* | i | 0.6% | -3.1% | 1.5%
CC(=O)c1ccc2c(c1)C1C=CCC1C(c1ccncc1)N2 (stereo not given) | 0.7% | x | i | 2.1% | 5.3% | -11.4%
Cc1ccc(C2c3[nH]c4ccccc4c3C[C@H]3C(=O)N(c4ccccc4C(=O)N4CCC(C(=O)O)CC4)C(=O)N23)cc1 (stereo not given in full) | -0.8% | u | i | 0.8% | -1.8% | -5.0%
Cc1ccc(Cl)cc1N1CCN(C(=O)c2ccc(CS(=O)(=O)c3ccc(Br)cc3)o2)CC1 | -6.3% | 22.4µM* | i | 1.7% | -2.5% | 0.9%
Cc1nc2c(-c3ccc(Cl)cc3)c(C)[nH]n2c(=O)c1Cc1ccccc1 | 3.4% | i | i | 35.5µM* | -2.2% | 16.8%
CC(C)c1c(C(=O)N(C)CC2CCCN(C)C2)cnn1-c1nccc(-c2cccs2)n1 (stereo not given) | x | x | x | -0.8% | 1.3% | x
CCC(C)(C)NC(=S)Nc1ccccc1C | -1.5% | i | 12.6µM* | 5.7% | -3.0% | -3.0%
CC(C)(C)Cc1c(-c2ccc(C#N)cc2)nc2c(Cl)cc(C(F)(F)F)cn12 | -4.4% | i | i | 35.5µM* | -4.1% | x
COc1ccc(Cn2c(C(=O)O)c(CNCCc3ccccc3Cl)c3ccc(C)cc32)cc1 | -16.5% | 14.1µM* | i | 1.3% | -3.5% | -2.0%
O=C(NC(=S)N1CCN(C2CCCCC2)CC1)c1ccccc1 | 3.9% | i | i | 2.5% | 3.6% | 22.4µM*
COc1cc(=O)n2c(c1C(=O)NC(C)c1ccco1)CCN(C(=O)c1cccc(C)c1C)CC2 (stereo not given) | x | x | x | -0.2% | 1.9% | x
NS(=O)(=O)c1ccc(NC(=S)Nc2ccc(S(=O)(=O)N3CCCC3)cc2)cc1 | 3.2% | i | i | 0.9% | -2.2% | 16.2%
COc1ccc(C(=O)/C=C/Nc2ccc([N+](=O)[O-])cc2C)cc1OC | u | i | i | 28.2µM* | -3.5% | -5.7%
SMILES | Vif-A3G inh | FUS suppressor | Abeta rescue | PINK1 modulator | Glioma ERSR ind | Vif-APOBEC3F blk
O=C(Nc1cc(S(=O)(=O)N2CCOCC2)ccc1O)c1ccc(NS(=O)(=O)c2ccc(Cl)s2)cc1 | -4.1% | x | i | 1.2% | -3.1% | 1.2%
CC1=CCC2C(=O)N(c3cccc(C(=O)NCc4ccccc4)c3)C(=O)C2C1 (stereo not given) | 5.6% | i | i | 3.2% | -4.2% | -5.2%
COC(=O)[C@]12CCCCC=C1N(CCc1ccc(OC)c(OC)c1)C(=O)[C@H](CC(=O)NCc1ccc(OC)c(OC)c1)C2 | x | u | i | x | x | x
CCS(=O)(=O)c1ccc(N=Nc2ccc(O)c3ncccc23)c(OC)c1 | 2.5% | i | u | 14.1µM* | -1.6% | -11.6%
CCN1CCN(C(=O)c2ccc3c(c2)N(Cc2ccc(Cl)cc2)C(=O)c2ccccc2S3(=O)=O)CC1 | -3.0% | i | i | 0.2% | -1.5% | 2.7%
Cc1ccc(S(=O)(=O)c2cc3ccccc3oc2=Nc2ccc3c(c2)OCO3)cc1 | -18.4% | i | i | u | -3.8% | 22.4µM*
Cc1ccccc1NC(=S)N(Cc1ccccn1)Cc1ccccc1Cl | -4.6% | i | 12.6µM* | 2.5% | -2.7% | u
Cc1ccc(CN(Cc2cccn2-c2nnc(N3CCCC3=O)s2)C(=O)Nc2ccccc2Cl)cc1 | 3.9% | 35.5µM* | i | -0.3% | -2.7% | -4.9%
COc1ccc([C@@H]2[C@@H]3C(=O)N(C(C)(C)C)C(=O)[C@@H]3[C@]3(Cc4ccccc4)C(=O)N(c4ccccc4)C(=O)N23)cc1 | 3.2% | i | i | -0.2% | -0.2% | 0.6%
Cc1ccc(C(=O)N/C(=C/c2ccco2)C(=O)Nc2cccc(C)c2)cc1 | -1.1% | 31.6µM* | i | -1.5%[38.3 µM] | -0.6% | -2.3%
COc1ccccc1-c1ccnc(-n2ncc(C(=O)N3CCN(C4CCCC4)CC3)c2-c2ccco2)n1 | x | x | x | -0.9% | -4.9% | x
COc1ccc2c(c1)-c1nc(-n3ncc(C(=O)NC[C@@H]4CCCN5CCCC[C@H]45)c3C)ncc1CC2 | x | x | x | -0.3% | -2.4% | x
Cc1ccc(NC(=O)C(C)Sc2nnc(-c3cccnc3)n2-c2ccccc2)cc1 (stereo not given) | -7.2% | i | i | 4.3%[38.3 µM] | -6.0% | -0.9%
Cc1ccc(O)c(NC(=O)c2cc(-c3ccccc3O)no2)c1 | u | i | i | 1.8% | 5.0% | 11.2µM*
C(=N\Nc1nc(Nc2ccccc2)nc(N2CCOCC2)n1)/c1c[nH]c2ccccc12 | -3.1% | 28.2µM* | i | -3.3% | 7.2% | -13.2%
COc1ccc(-c2ccc3c(N)c(C(=O)Nc4ccc(C(F)(F)F)cc4)sc3n2)cc1OC | -29.1% | i | i | 13.4% | -1.8% | -1.7%
COc1ccc(-c2ccc3c(N)c(C(=O)NCc4ccc(C)cc4)sc3n2)cc1 | 3.1% | i | i | 3.4% | -1.7% | -13.0%
COc1ccc(S(=O)(=O)Nc2cccc(S(=O)(=O)N3CCCCCC3)c2)cc1 | -0.6% | u | i | -1.6% | -1.9% | -2.2%
O=C(Nc1ccccc1)C(Cc1ccccc1)N1Cc2ccccc2C1=O (stereo not given) | 0.7% | i | i | u | -1.7% | 7.4%
COc1cc(/C=C(\C#N)c2nc3ccc(C)cc3[nH]2)ccc1OC(C)C | -31.7% | i | i | 19.4% | 0.2% | 25.1µM*
CCN(CC)CCN(C(=O)c1ccc2c(c1)CCCC2)c1nc2c(C)cccc2s1 | 1.8% | i | i | 44.7µM* | -4.1% | 2.9%
CCC(=O)N[C@@H]1c2ccccc2C2(CCN(Cc3[nH]c4c(Cl)cccc4c3C)CC2)[C@H]1OC | x | x | x | 0.7% | -1.2% | x

Screening results: PubChem BioAssay, National Center for Advancing Translational Sciences (NCATS)
